These results are taken from PubChem BioAssay (NCATS).

Several values for one entry are separate records, joined by “and”; a condition that tells them apart may be missing. Equal entries are not always repeated. Records with an inconclusive call do not appear. Unmarked numbers belong to inactive results. Activity calls are given as the source filed them. The call rests on the fitted dose curve; in most records, active means well fitted curve in the direction sought with a large enough effect; inconclusive means small, poorly fitted or top-dose-only effect, or another doubt; inactive means no such curve, though single readings can be large; an effect the other way counts as inactive or inconclusive. Non-standard residues stand in square brackets, D forms with d. Residues, ends and D or L forms follow the SMILES beside them. Peptide text beside a SMILES is read from it. *: point of attachment. Sta = CC(C)C[C@H](N)[C@@H](O)CC(=O)O; Isovaleryl = CC(C)CC(=O)*

Assay [1] can be described thus: qHTS of pediatric cancer cell lines to identify multiple opportunities for drug repurposing: Primary screen for LAN-5 cells (AID 1347100). Further: potency means the concentration at half of the fitted maximal effect. In short, it runs like this: (§1)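 Cells (500-1,000/well) in growth media were settled 5 h at 37 degrees C, then given compounds for 48 h. Viability was read as CellTiter-Glo luminescence. Primary runs used MIPE at 11 points (0.78 nM-46 µM) and NPC at 8 points (0.59 nM-46 µM); follow-ups used 11 points.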

Assay [2] in a line: qHTS of pediatric cancer cell lines to identify multiple opportunities for drug repurposing: Primary screen for BT-12 cells (AID 1347101). Further: nearly all actives have a fitted effect of over 25% in size. Further: potency means the concentration at half of the fitted maximal effect. In short, it runs like this: (§2)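 Cells (500-1,000/well) rested 5 h, then received compounds for 48 h; metabolically active cells were measured by CellTiter-Glo luminescence. Final concentrations spanned up to 46 µM (MIPE, 11-point) or 0.59 nM-46 µM (NPC, 8-point) in primary screens, 11-point in follow-ups.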

Assay [3] is described as follows: qHTS of pediatric cancer cell lines to identify multiple opportunities for drug repurposing: Primary screen for Rh18 cells (AID 1347102). Further: nearly all actives have a fitted effect of over 65% in size. Further: potency means the concentration at half of the fitted maximal effect. In short, it runs like this:
as §1
For orientation: In qHTS, concentration-response curves come from the screen itself.

Assay [4] in a line: qHTS of pediatric cancer cell lines to identify multiple opportunities for drug repurposing: Primary screen for OHS-50 cells (AID 1347103). Further: nearly all actives have a fitted effect of over 40% in size. Further: potency means the concentration at half of the fitted maximal effect. In short, it runs like this: as §2
Assay [5] is described as follows: qHTS of pediatric cancer cell lines to identify multiple opportunities for drug repurposing: Primary screen for RD cells (AID 1347104). Further: nearly all actives have a fitted effect of over 55% in size. Further: potency means the concentration at half of the fitted maximal effect. In short, it runs like this:
(§3)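 ATP-based luminescence (CellTiter-Glo) quantifies viability after a 48-hour exposure. Compounds are dosed across 8 or 11 final concentrations; DMSO and 2.3 µM bortezomib serve as controls.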

The nature of assay [6]: qHTS of pediatric cancer cell lines to identify multiple opportunities for drug repurposing: Primary screen for MG 63 (6-TG R) cells (AID 1347105). Further: nearly all actives have a fitted effect of over 50% in size. Further: potency means the concentration at half of the fitted maximal effect. In short, it runs like this: as §3
Assay [7] in a line: qHTS of pediatric cancer cell lines to identify multiple opportunities for drug repurposing: Primary screen for control Hh wild type fibroblast cells (AID 1347106).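 Further: series mostly up to about 46 µM; a drop in luminescence marks cytotoxicity and a rise apparent proliferation; nearly all actives have a fitted effect of over 55% in size.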 In short, it runs like this: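 Viability after 48 h compound treatment at 37C, 500-1,000 cells/well, read as ATP luminescence with CellTiter-Glo. Primary screens used 11-point (MIPE, 0.78 nM-46 µM) or 8-point (NPC, 0.59 nM-46 µM) final concentrations; follow-up screens used 11-point dilutions.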

A short description of assay [8]: qHTS of pediatric cancer cell lines to identify multiple opportunities for drug repurposing: Primary screen for Rh30 cells (AID 1347107). Further: series mostly up to about 46 µM; nearly all actives have a fitted effect of over 75% in size. In short, it runs like this:
as §1

Assay [9] can be described thus: qHTS of pediatric cancer cell lines to identify multiple opportunities for drug repurposing: Primary screen for Rh41 cells (AID 1347108). Further: nearly all actives have a fitted effect of over 70% in size. Further: potency means the concentration at half of the fitted maximal effect. In short, it runs like this:
as §3

A short description of assay [10]: qHTS of pediatric cancer cell lines to identify multiple opportunities for drug repurposing: Confirmatory screen for NB1643 cells (AID 1347109). Further: nearly all actives have a fitted effect of over 45% in size. Further: potency means the concentration at half of the fitted maximal effect. In short, it runs like this:
as §1

As for `O=C(CCc1ccc(O)cc1)c1c(O)cc(O)cc1O`, the Potency in [1] is 6.62 µM (active); in assay [2] it was 1.22 µM (active); in assay [4] it was 432 nM (active). For the same compound, the Potency entry in assay [3], in assay [5], in [6], in assay [7], in assay [8] and in assay [9] was “inactive” in each case. Besides, in assay [10], the Potency result is “inactive”.

On to `CCN(CC)CCOc1ccc(Nc2ncc3cc(-c4c(Cl)cccc4Cl)c(=O)n(C)c3n2)cc1`, for which the Potency in assay [1] was 1.05 µM (active); in assay [2] it was 19.3 µM (active); in [3], 372 nM (active); in assay [4], 122 nM (active); in [5], 743 nM (active); in assay [6] it was 187 nM (active). The Potency in [9] was 1870 nM (active); in assay [10], 9.27 µM (active).

With `CC(S)C(=O)NCC(=O)O` (stereo not drawn), the Potency result in assay [1], in [2], in assay [3], in [4], in assay [5] and in [6] was “inactive” throughout. For the same compound, the Potency result in [7], in assay [8], in assay [9] and in assay [10] was “inactive” throughout.

On to `NS(=O)(=O)c1cc(C(=O)O)c(NCc2ccco2)cc1Cl`, for which the Potency result in [1], in assay [2], in [3], in assay [4], in assay [5] and in [6] was “inactive” each time. In addition, the Potency entry in [7], in assay [8] and in [9] was “inactive” throughout.

Take `O=C(O)c1cccnc1Nc1cccc(C(F)(F)F)c1`: the Potency entry in assay [1], in assay [2], in assay [3], in assay [4], in assay [5] and in [6] was “inactive” each time. In addition, the Potency result in assay [7], in assay [8] and in [9] was “inactive” in each case.

In the case of `Nc1cc(C(Cl)=C(Cl)Cl)c(S(N)(=O)=O)cc1S(N)(=O)=O`, the Potency result in assay [1], in assay [2], in assay [3], in assay [4], in [5] and in assay [6] was “inactive” throughout. Moreover, the Potency entry in assay [7], in assay [8] and in assay [9] was “inactive” in each case.

Turning to `O=C(CS(=O)Cc1ccco1)NCC=CCOc1cc(CN2CCCCC2)ccn1` (stereo not drawn), the Potency result in assay [1], in assay [2], in assay [3], in assay [4], in assay [5] and in assay [6] was “inactive” in each case. For the same compound, the Potency result in [7], in [8] and in assay [9] was “inactive” each time.

With `Cc1ncc([N+](=O)[O-])n1CC(C)O` (stereo not drawn), the Potency result in assay [1], in [2], in [3], in assay [4], in assay [5] and in [6] was “inactive” each time. For the same compound, the Potency entry in [7], in [8] and in [9] was “inactive” in each case.

Consider `COc1c(O)cc2c(c1O)[C@@H]1O[C@H](CO)[C@@H](O)[C@H](O)[C@H]1OC2=O`, for which the Potency result in assay [1], in assay [2], in assay [3], in [4], in [5] and in [6] was “inactive” each time. In addition, the Potency result in assay [7], in assay [8] and in [9] was “inactive” throughout.

On to `N[C@@H](Cc1cc(I)c(Oc2cc(I)c(O)c(I)c2)c(I)c1)C(=O)O`, for which the Potency entry in [1], in assay [2], in assay [3], in [4], in [5] and in assay [6] was “inactive” throughout. For the same compound, the Potency entry in [7], in assay [8] and in assay [9] was “inactive” in each case.

As for `CN(C)C(=O)COC(=O)Cc1ccc(OC(=O)c2ccc(N=C(N)N)cc2)cc1`, the Potency result in assay [1], in [2], in assay [3], in assay [4], in [5] and in assay [6] was “inactive” each time. Also, the Potency entry in assay [8] and in assay [9] was “inactive” each time.

Consider `COc1c2occc2cc2ccc(=O)oc12`, for which the Potency result in [1], in assay [2], in [3], in assay [4], in [5] and in assay [6] was “inactive” each time. Besides, the Potency result in assay [7], in assay [8] and in assay [9] was “inactive” in each case.

Regarding `CC1Cc2ccccc2N1NC(=O)c1ccc(Cl)c(S(N)(=O)=O)c1` (stereo not drawn), the Potency entry in assay [1], in assay [2], in assay [3], in [4], in assay [5] and in assay [6] was “inactive” each time. Further, the Potency result in [7], in assay [8] and in assay [9] was “inactive” each time.

Consider `COC(=O)[C@H](Cc1ccccc1)NC(=O)[C@@H](N)CC(=O)O` (H-Asp-Phe-OMe), for which the Potency result in assay [1], in assay [2], in assay [3], in assay [4], in assay [5] and in assay [6] was “inactive” each time. In addition, the Potency entry in assay [7], in assay [8] and in assay [9] was “inactive” throughout.

With `CC(C)CC(=O)N[C@H](C(=O)N[C@H](C(=O)N[C@@H](CC(C)C)[C@@H](O)CC(=O)N[C@@H](C)C(=O)N[C@@H](CC(C)C)[C@@H](O)CC(=O)O)C(C)C)C(C)C` (Isovaleryl-VV[Sta]A[Sta]-OH), the Potency result in assay [1], in [2], in assay [3], in [4], in [5] and in assay [6] was “inactive” throughout. Moreover, the Potency result in [7], in assay [8] and in [9] was “inactive” throughout. Besides, the Potency in [10] was 16.5 µM (active).

As for `Cc1cccc(CN2CCN(C(c3ccccc3)c3ccc(Cl)cc3)CC2)c1` (stereo not drawn), the Potency entry in assay [1], in assay [3], in assay [6], in assay [7], in [8] and in [9] was “inactive” each time. Moreover, in assay [4], the Potency is 24.6 µM (active) and 24.3 µM (active).

For the compound `CC1(C)NC(=O)N(c2ccc([N+](=O)[O-])c(C(F)(F)F)c2)C1=O`, the Potency entry in [1], in assay [3], in [4], in [5], in [6] and in assay [7] was “inactive” throughout. Further, the Potency result in assay [8] and in [9] was “inactive” each time.

As for `Cc1ccc(Nc2nccc(N(C)c3ccc4c(C)n(C)nc4c3)n2)cc1S(N)(=O)=O`, the Potency in [1] is 18.7 µM (active); in assay [2] it was 12.3 µM (active) and 15.3 µM (active); in assay [3], 16600 nM (active); in [4], 5500 nM (active); in assay [6], 66.8 nM (active). For the same compound, the Potency result in assay [7] and in assay [8] was “inactive” throughout.

As for `CCCCc1ccc2nc(NC(=O)OC)[nH]c2c1`, the Potency was 0.0118 µM (active) in assay [1]; 27.3 nM (active) and 61.7 nM (active) in assay [2]; 15.3 nM (active) and 61.7 nM (active) in assay [4]; 0.657 µM (active) in assay [10]. Moreover, the Potency entry in [3] and in assay [8] was “inactive” each time.

Take `Cc1cc(=O)c2c(O)c3c(O)cc(=O)c4c3c3c(cc(O)c1c23)C(C)(C)C=4O`: the Potency in assay [1] was 2.59 µM (active) and 5.26 µM (active); in [4], 1.51 µM (active) and 2.43 µM (active); in [5] it was 2.06 µM (active) and 3.72 µM (active); in assay [6] it was 920 nM (active) and 4.69 µM (active); in assay [9], 18700 nM (active). Also, the Potency entry in [3] and in assay [7] was “inactive” throughout.

`CC[C@]1(O)C[C@H]2CN(CCc3c([nH]c4ccccc34)[C@@](C(=O)OC)(c3cc4c(cc3OC)N(C=O)[C@H]3[C@@](O)(C(=O)OC)[C@H](OC(C)=O)[C@]5(CC)C=CCN6CC[C@]43[C@@H]65)C2)C1`: the Potency in [1] is 8.3 nM (active) and 59.6 nM (active); in assay [2], 15.3 nM (active) and 19.5 nM (active); in assay [4], 12.2 nM (active) and 12.3 nM (active); in assay [6], 33.5 nM (active); in [10], 10.4 nM (active) and 1.04 µM (active). Besides, the Potency result in assay [3], in assay [7], in [8] and in assay [9] was “inactive” each time.

With `N=C(N)c1ccc2cc(OC(=O)c3ccc(N=C(N)N)cc3)ccc2c1`, the Potency result in [1], in [3], in assay [4], in assay [5], in assay [6] and in assay [7] was “inactive” throughout. Also, the Potency entry in assay [8] and in assay [9] was “inactive” each time.
